Test results: the supplement of paper PMC6555819

tested on: VDR:RXRa (NR concentration 270 nM, RXRa partner concentration 90 nM); assay: PBM binding z-score (relative to random genomic background probes); higher = stronger binding; sequences stand for … in GC…GCGATTGACAGCGTAGAATGAAGG
Method: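 Protein-binding microarray (Agilent 4x180K custom design, double-stranded 60-nt probes: 5' GC cap, 34-nt variable region, 24-nt constant primer region; full probe sequence given). Purified or IVT nuclear receptor:RXRα heterodimers (3:1 NR:RXRα, mostly 270:90 nM) or homodimers were incubated for 1 h in PBS with 2% milk and no ligand, then detected with Alexa488 antibodies. Fluorescence from o1-orientation probes (~5 replicates averaged) was converted to z-scores against 500 random hg19 background probes. Variable regions are seed direct-repeat (DR0–DR5) sites, all their single-nucleotide variants and half-site ablations.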

Sequence | PBM binding z-score
TCCATTAGTTGAAGGGCAACCGACGAGTCCGTTT | 1.02
AGAACGAGGGCACGCTGAGTTGATAGCAGAGTAG | 2.2
ATCTCTGGGTAAGACTCAGTTCAGTGAAGAACGC | 0.528
CAAACTAGGTCAAGAGGTAAAAGTCCGCTTCCCG | 2.17
TCTTGTAGATCAAGCAGGTTAGGAAAGCCTGAGT | 0.203
GCAGACAGGTGAAACGCAGGTAACTCAAGGTGGC | -0.431
CGAACTAGGTTAGAACAGGACAGTGAAGGATGAT | -0.215
GCTATTAGTTGAAAGGGGAACCGAATGATTCTCG | -0.142
GCGACTGTGGCATCAGCAGGTTACCATAACTTAA | -0.319
AGAACGAGGGCACGCTGAGTCGATAGCAGAGTAG | 0.908
CGAACGAGGGCATGAGGTGATAGCAAATGCCGAT | 0.93
CCGACTGGGGCAGCAAGGTTACCATACCATCCGG | 1.25
CCTACTGCGCCAAAAAGGTCATTGATGCCGATAA | 4.94
AGAATGAGGTTATACGTACATCAGGGAAGAAAGT | 1.67
TCGAATAGGTTAGTCGGGGCATTCAGCCAACATA | 3.04
CCGAGCAGGCCAATCTGGGTCACTCAAGGCTTGA | 0.157
GCTATTACTTGAAAGGGCAACCGAATGATTCTCG | 0.432
CCTAGTCGGTCAAGGTCACACACGCTATAGGTAC | 4.29
CCAGACAGGTGGGAAGGTAACTCAGCCTCGATTA | -0.285
TCATATAGGTAAACAGGTAAAAGTCCGTAAGTTA | 1.29

Sequence | PBM binding z-score
CCTTACGGGTCAAGGTTATAGCACGGGTGGTACG | 3.41
ATACCCAGGTGATCGTGAGGTCGTTGATACTAAC | 2.51
ATCTCTAAGTAAAGTTCAGTGAAAGATCGATAGA | 1.67
CCTCCAAGGTCAATGCTAGGTCAGTGAAAGCATT | 4.74
CGTCCAAGGTCAAAGTTCAGTGAAGAGATGACGG | 5.84
TTGAGTAGGTTAGTCGGGGCATTCAGCCAACATA | 2.47
CCGACTGGGGCAGAAAGGTTAACATACCATCCGG | 1.12
TCTAGTTGGTCGAAGGTCACACACTCGAAATGCG | 3.37
ATCGAAAGGTCGACGAGGTGCGTATACACCGTTT | 4.18
ATCGAAAGGTCGGAGGTGAGTATACCCACCCGAA | 1.75
AGAACGAGGGCCCGCTGAGTTGATAGCAGAGTAG | -1.03
GATACAGGGTCAGCTAGAGTCCAGAGTATGGAAA | 4.13
CAAACTAGGTCATCCAGGACAGTGAATACATTGA | 4.58
TGGAGTAGGTTAGGGGCATTCAGAATGGCGTCGA | 1.05
TCTTGTAGAGCAATAGAGGTTAAGAAAGTGCGCT | 1.18
CCTTACGGGTCACTCCAGTTTATAGCATCGGAGT | 5.1
GGAAAGAGGGCAAGTTGATAGCAGAGTTTGATGG | 1.24
ACTATTAATTGAGACGAGGGCAACCGATAGGTTG | 0.764
TAGCCTAGGTCATGGGCCAGTACACCACGCGAAC | 2.38
ATCTCTAGGTAAAAGTTTAGTGAATCCCGAGGAT | 0.124
